# Data: PubChem BioAssay
# Calls of active or inactive are those of the source. Unless noted, no stated cut-off is given here; in the data, active means inhibition above about 80%; inactive means the rest.
# Tests used:
# [1] = sensitizers of A549 cells to miR-34 induction, primary screen, imaging, A549 dox-inducible miR-34, nuclei and caspase counts (AID 1347080;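 active means compounds whose cell count with miR-34 switched on is under 0.7 times the count with it off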); settings: A549 miR-34 inducible, Hoechst nuclei count, 48 h
# [2] = survival rescue of mitochondrial mutant cells in low glucose, primary screen, MELAS cybrids, Rieske KO mouse fibroblasts, CellTiter-Glo (AID 1508586;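 active means mean z-score across replicates of 1.96 or higher in either the MELAS or the Rieske mutant cell line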;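 further: z relative to plate mean and SD of compound and empty wells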)
# [3] = LFS_MB_P medulloblastoma growth inhibition, cell-based, chromothripsis tumors, cisplatin or BGB combos (AID 1671449); settings: LFS_MB_P medulloblastoma cells;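 further: cells exposed for 96 hours; 0% = vehicle DMSO and 100% = killing by high DMSO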
# [4] = HDN33 neuroblastoma growth inhibition, cell-based, chromothripsis tumors, cisplatin or BGB combos (AID 1671450); settings: HDN33 neuroblastoma cells, stronger effect = higher value;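 further: cells exposed to compound for four days; 0% = vehicle DMSO and 100% = cell killing by high DMSO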
# [5] = ICB984 medulloblastoma cell growth inhibition, synergistic combos for chromothripsis tumors, cisplatin or BGB combos (AID 1671451; call rule not given here;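 further: cells exposed for 96 hours before readout; 0% = vehicle DMSO and 100% = killing by high DMSO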); settings: ICB984 medulloblastoma cells, drug combinations, stronger effect = higher value
# [6] = LFS_MB_1R medulloblastoma cell growth inhibition, synergistic combos for chromothripsis tumors, cisplatin or BGB combos (AID 1671452); settings: LFS_MB_1R medulloblastoma cells, stronger effect = higher value;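 further: cells exposed for 96 hours before readout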
# [7] = HTB85 osteosarcoma cell growth inhibition, synergistic combos for chromothripsis tumors, BGB or cisplatin IC20 combos (AID 1671453); settings: HTB85 osteosarcoma cells, drug combinations, stronger effect = higher value;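 further: cells exposed for 96 hours before readout; 0% = vehicle DMSO and 100% = high DMSO killing control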
# [8] = CRL2098 osteosarcoma cell growth inhibition, synergistic combos for chromothripsis tumors, BGB or cisplatin IC20 combos (AID 1671454); settings: CRL2098 osteosarcoma cells, drug combinations, stronger effect = higher value;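 further: cells exposed for 96 h before readout; 0% = vehicle DMSO and 100% = killing by high DMSO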
# [9] = HD-MB03 medulloblastoma cell growth inhibition, synergistic combos for chromothripsis tumors, BGB or cisplatin IC20 combos (AID 1671455; in the data active means inhibition above about 83%;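 further: 0% = vehicle DMSO and 100% = high DMSO as cytotoxic control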); settings: HD-MB03 medulloblastoma cells, stronger effect = higher value
# [10] = UWB1.289 ovarian carcinoma cell growth inhibition, synergistic combos for chromothripsis tumors, BGB or cisplatin combos (AID 1671456); settings: UWB1.289 ovarian carcinoma cells, stronger effect = higher value;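 further: cells exposed to compound for four days; 0% = vehicle DMSO and 100% = killing by high DMSO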
# [11] = LFS_MB_2R medulloblastoma cell growth inhibition, synergistic combos for chromothripsis tumors, cisplatin combos (AID 1671457); settings: LFS_MB_2R medulloblastoma cells, stronger effect = higher value;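 further: cells exposed to compound for four days before readout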
# [12] = MDA-MB-436 breast carcinoma cell growth inhibition, synergistic combos for chromothripsis tumors, BGB or cisplatin combos (AID 1671458; call rule not given here;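 further: cells exposed for 96 hours; 0% = vehicle DMSO and 100% = killing by high DMSO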); settings: MDA-MB-436 breast carcinoma growth inhibition, drug combinations, stronger effect = higher value
# [13] = UWB1.289_BRCA1 ovarian cancer growth, cell-based, BGB or cisplatin combinations (AID 1671459); settings: UWB1.289 BRCA1 ovarian carcinoma, drug combinations, stronger effect = higher value
# [14] = human astrocyte viability loss, single and combined drugs, cytotoxicity control for chromothriptic childhood tumor combination screen, cell-based, BGB or cisplatin IC20 combos (AID 1671460); settings: Human astrocytes, drug combinations, stronger effect = higher value;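 further: cells exposed to compounds for 96 hours before viability readout; 0% = vehicle and 100% = killing control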
# [15] = growth inhibition of BT084 medulloblastoma cells, cell-based, ICGC_MB145, cisplatin and BGB IC40 combos (AID 1671461); settings: drug combinations, stronger effect = higher value;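 further: cells exposed to drugs for 96 hours; 0% = vehicle DMSO and 100% = high DMSO full killing control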
# [16] = growth inhibition of RCMB18 medulloblastoma cells, cell-based, cisplatin and BGB IC40 combos (AID 1671462); settings: stronger effect = higher value;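 further: cells exposed to compound for four days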
# [17] = growth inhibition of CRL1545 osteosarcoma cells, cell-based, cisplatin and BGB IC20 combos (AID 1671464); settings: stronger effect = higher value;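 further: cells exposed to compound for 96 hours before readout; 0% = vehicle DMSO and 100% = high DMSO killing control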
# [18] = measured here: combination with BGB IC40, at 0.05 µM
# [19] = measured here: with BGB IC20 combination, at 0.5 µM
# [20] = measured here: with cisplatin IC20 combination, at 0.5 µM
# [21] = measured here: combination with cisplatin, at 0.5 µM
# [22] = measured here: combination with cisplatin, at 5 µM
structure (smiles),measurement,setting,value
Nc1ncn(C2OC(CO)C(O)C2O)c(=O)n1 (centres undefined),fold change,"[1]; stronger effect = lower value, cell number ratio, induced over uninduced",0.707 (inactive)
same,fold change,[1]; measured here: relative caspase fold change +Dox/-Dox,0.203
same,cell count,"[1]; measured here: total cells with miR-34 induction, stronger effect = lower value",2140
same,cell count,[1]; measured here: total cells without miR-34 induction,3020
same,z-score,"[2]; MELAS cybrid survival, CellTiter-Glo 48 h, stronger effect = higher value",-0.256 (inactive)
same,z-score,"[2]; Rieske KO mouse fibroblast survival, CellTiter-Glo 72 h",0.025
same,inhibition,"[3]; at 0.5 µM, stronger effect = higher value",-5.82% (inactive)
same,inhibition,"[3]; measured here: combination with BGB IC20, at 0.005 µM",12.2%
same,inhibition,"[3]; measured here: combination with BGB IC40, at 0.005 µM",6.88%
same,inhibition,[3]; [18],-0.515%
same,inhibition,"[3]; measured here: combination with cisplatin, at 0.5 µM, stronger effect = higher value",-8.35%
same,inhibition,"[3]; measured here: combination with cisplatin, at 5 µM, stronger effect = higher value",15.6%
same,inhibition,"[4]; BGB combo, at 5 µM",35.3%
same,inhibition,[4]; at 0.5 µM,3.8% (inactive)
same,inhibition,"[4]; cisplatin combo, at 5 µM",38.5%
same,inhibition,[4]; [19],-3.13%
same,inhibition,[4]; [20],6.68%
same,inhibition,"[4]; single agent, at 5 µM",47.8%
same,inhibition,"[5]; BGB IC20 combo, at 0.005 µM",3.99%
same,inhibition,"[5]; BGB IC40 combo, at 0.005 µM",-4.47%
same,inhibition,"[5]; BGB IC40 combo, at 0.05 µM",64.1%
same,inhibition,[5]; at 0.5 µM,-14.1% (inactive)
same,inhibition,"[5]; cisplatin combo, at 0.05 µM",62.8%
same,inhibition,"[5]; cisplatin combo, at 0.5 µM",-8.65%
same,inhibition,"[5]; cisplatin combo, at 5 µM",-9.29%
same,inhibition,"[5]; measured here: 5 uM single agent, at 5 µM",-4.38%
same,inhibition,[6]; at 0.5 µM,1.69% (inactive)
same,inhibition,[6]; [18],-18.7%
same,inhibition,[6]; [21],-16%
same,inhibition,[6]; [22],-12%
same,inhibition,[7]; at 0.5 µM,-6.96% (inactive)
same,inhibition,"[7]; measured here: with BGB IC20, at 0.5 µM",-12.6%
same,inhibition,"[7]; measured here: with BGB IC20, at 5 µM",18.2%
same,inhibition,"[7]; measured here: with cisplatin IC20, at 0.5 µM",-13.1%
same,inhibition,"[7]; measured here: with cisplatin IC20, at 5 µM",4.48%
same,inhibition,"[7]; single agent, at 5 µM",30.1%
same,inhibition,[8]; at 0.5 µM,-21% (inactive)
same,inhibition,"[8]; measured here: combination with BGB at IC20, at 0.5 µM",-8.95%
same,inhibition,"[8]; measured here: combination with cisplatin at IC20, at 0.5 µM",-58.6%
same,inhibition,[9]; at 0.5 µM,2.06% (inactive)
same,inhibition,"[9]; measured here: combo with BGB at IC20, at 0.5 µM",4.05%
same,inhibition,"[9]; measured here: combo with cisplatin at IC20, at 0.5 µM",0.735%
same,inhibition,[10]; at 0.5 µM,18.4% (inactive)
same,inhibition,"[10]; measured here: inhibition with BGB combination, at 0.05 µM",8.02%
same,inhibition,"[10]; measured here: inhibition with cisplatin combination, at 0.05 µM",-5.92%
same,inhibition,[11]; at 0.5 µM,-0.31% (inactive)
same,inhibition,[11]; [21],-2.9%
same,inhibition,[11]; [22],21.8%
same,inhibition,[12]; at 0.5 µM,12.3% (inactive)
same,inhibition,"[12]; measured here: BGB combination, at 0.5 µM",18%
same,inhibition,"[12]; measured here: BGB combination, at 5 µM",23.9%
same,inhibition,"[12]; measured here: cisplatin combination, at 0.5 µM",0.452%
same,inhibition,"[12]; measured here: cisplatin combination, at 5 µM",23.8%
same,inhibition,"[13]; BGB combination, concentration series, at 5 µM",63.4%
same,inhibition,[13]; at 0.5 µM,20.7% (inactive)
same,inhibition,"[13]; cisplatin combination, concentration series, at 5 µM",51%
same,inhibition,[14]; at 0.5 µM,13.2% (inactive)
same,inhibition,"[14]; measured here: combo with BGB IC20, at 0.5 µM",17.7%
same,inhibition,"[14]; measured here: combo with cisplatin IC20, at 0.5 µM",11.2%
same,inhibition,[15]; at 0.5 µM,10.9% (inactive)
same,inhibition,"[15]; cisplatin combination, at 0.5 µM",-8.96%
same,inhibition,"[15]; cisplatin combination, at 5 µM",53.9%
same,inhibition,"[15]; measured here: BGB IC40 combination 0.05 uM, at 0.05 µM",30.7%
same,inhibition,"[15]; single agent, at 5 µM",8.5%
same,inhibition,[16]; at 0.5 µM,6.45% (inactive)
same,inhibition,"[16]; cisplatin combo, at 5 µM",53.3%
same,inhibition,"[16]; measured here: BGB IC40 combination, at 0.05 µM",-6.06%
same,inhibition,[16]; [21],6.83%
same,inhibition,"[16]; single agent, at 5 µM",41.5%
same,inhibition,[17]; at 0.5 µM,0.69% (inactive)
same,inhibition,[17]; [19],16.1%
same,inhibition,[17]; [20],-8.76%
same,inhibition,"[17]; single agent, at 0.05 µM",-10.6%
same,inhibition,"[17]; single agent, at 5 µM",9.69%
